Values joined by “and” are separate entries in the source; they are usually repeats but may differ in a detail not shown here. Equal entries are not always repeated. ± gives the standard deviation of the averaged measurements.
test system: Mv4-11; assay: cell viability relative to DMSO control (bortezomib = 0%); higher = less growth inhibition; conditions: 10 nM; 72 h
In short: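 Viability was determined with CellTiter-Glo luminescence. Acute myeloid leukemia cells (1000 per well, 50 µL) were exposed for 72 h to 679 approved and investigational compounds at a single 10 nM dose in 384-well plates. Percentages came from per-plate linear regression, setting DMSO-treated wells to 100% and positive-control-treated wells to 0%.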

Compound | cell viability
COc1ccc(COc2ccc(Cc3cnc(N)nc3N)cc2OC)cc1 | 123 ± 11%
Nc1ccn([C@@H]2O[C@H](CO)[C@@H](O)C2(F)F)c(=O)n1 [Gemcitabine] | -5.76 ± 18%
C=CC(=O)Nc1cc2c(Nc3ccc(F)c(Cl)c3)ncnc2cc1OCCCN1CCOCC1 [Canertinib (CI-1033)] | 111.9 ± 0.6%
COc1ccc(-n2c(SCC#N)nc3sc4c(c3c2=O)CCCC4)cc1 [Necrostatin-5] | 103 ± 3%
CNC(=O)Nc1cc(Oc2cncc(C)c2)c(-c2ccc(OCC(C)(C)O)nc2)cn1 | 101 ± 6.8%
COc1cc2c(Nc3ccc(NC(=O)c4ccccc4)cc3)ncnc2cc1OCCCN1CCOCC1 | 120 ± 19%
CCOC(=O)c1c2c3c(cccc3[nH]c1=O)C(=O)c1ccccc1-2 | 103 ± 19%
CS(=O)(=O)CCNCc1ccc(-c2ccc3ncnc(Nc4ccc(OCc5cccc(F)c5)c(Cl)c4)c3c2)o1 | 108 ± 9%
CNC(=O)c1cccc(-c2ccc3c(N4CCOC[C@@H]4C)nc(N4CCOC[C@@H]4C)nc3n2)c1 | 98.5 ± 20%
O=C(Nc1nc2cccc(-c3ccc(CN4CCS(=O)(=O)CC4)cc3)n2n1)C1CC1 [Filgotinib (GLPG0634)] | 107.7 ± 0.87%
CN1CCN(CCCNc2ncc(Cl)c(-c3cc4c(C(=O)NC5CC5)cccc4s3)n2)CC1 | 109 ± 13%
CS(=O)(=O)N1CCc2c(-c3cnc(N)nc3)nc(N3CCOCC3)nc21 | 126 ± 9.7%
CC(=O)c1c(C)c2cnc(Nc3ccc(N4CCNCC4)cn3)nc2n(C2CCCC2)c1=O | 105% and 111%
CC(C)c1ccc2c(c1)CC[C@H]1[C@](C)(CN)CCC[C@]21C [Leelamine] | 101 ± 9.8%

Source: the supplement of paper PMC8699584
